From article PMC4336329 (PLoS ONE, 2015)
Screen size: about 310,000 compounds; about 14,000 (4.5%) showed an effect of 50% or more. Effects have a minus sign here. This excerpt belongs to a sample that is enriched for strong results.

molecular target: human ether-à-go-go-related gene (hERG) potassium channel (human, UniProt Q12809); assay: primary screen, population patch clamp on CHO cells stably expressing hERG; higher = less effect of the substance
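Note: peak tail current of the secondary pulse compared with the same well before compound.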

Sequence of human ether-à-go-go-related gene (hERG) potassium channel (Q12809 whole entry, looked up): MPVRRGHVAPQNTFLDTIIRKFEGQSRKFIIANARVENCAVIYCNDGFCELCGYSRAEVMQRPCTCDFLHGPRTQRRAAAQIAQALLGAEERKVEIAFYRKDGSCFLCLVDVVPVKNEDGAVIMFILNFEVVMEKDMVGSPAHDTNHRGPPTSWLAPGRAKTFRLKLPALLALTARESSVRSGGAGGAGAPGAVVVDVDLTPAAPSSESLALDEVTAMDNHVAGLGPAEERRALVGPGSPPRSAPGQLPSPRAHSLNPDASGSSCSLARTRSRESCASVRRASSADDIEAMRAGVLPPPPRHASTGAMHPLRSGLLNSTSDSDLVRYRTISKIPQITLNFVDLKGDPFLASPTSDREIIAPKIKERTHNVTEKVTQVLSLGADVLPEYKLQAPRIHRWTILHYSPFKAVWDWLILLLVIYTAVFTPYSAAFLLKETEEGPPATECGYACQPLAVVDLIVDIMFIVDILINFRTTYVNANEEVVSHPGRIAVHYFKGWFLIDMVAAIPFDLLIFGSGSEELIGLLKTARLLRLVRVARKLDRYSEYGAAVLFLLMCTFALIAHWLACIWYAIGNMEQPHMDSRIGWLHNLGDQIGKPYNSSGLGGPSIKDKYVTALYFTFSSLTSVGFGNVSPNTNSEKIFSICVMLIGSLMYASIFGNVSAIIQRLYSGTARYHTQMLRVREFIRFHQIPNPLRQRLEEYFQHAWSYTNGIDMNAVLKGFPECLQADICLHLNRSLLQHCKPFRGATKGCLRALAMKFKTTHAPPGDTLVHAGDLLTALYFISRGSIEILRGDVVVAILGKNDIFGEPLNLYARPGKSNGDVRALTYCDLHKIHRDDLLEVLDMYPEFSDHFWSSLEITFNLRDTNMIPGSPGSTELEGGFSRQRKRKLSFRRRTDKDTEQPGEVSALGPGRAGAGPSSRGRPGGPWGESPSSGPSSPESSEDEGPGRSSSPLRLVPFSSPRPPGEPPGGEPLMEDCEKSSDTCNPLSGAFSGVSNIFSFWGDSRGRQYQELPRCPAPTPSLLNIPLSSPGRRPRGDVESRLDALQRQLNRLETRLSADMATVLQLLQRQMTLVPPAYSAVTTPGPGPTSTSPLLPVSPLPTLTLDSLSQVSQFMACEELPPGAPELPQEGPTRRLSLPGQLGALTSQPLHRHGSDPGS

SMILES	hERG current change (%, negative = inhibition) at 10uM
COc1ccccc1N(CC(=O)NCc1ccccc1)C(=O)CCC(=O)Nc1cc(C)ccn1	-9.35%
Cc1ccc(C(=O)Nc2ccc3c(c2)nc(CCNC(=O)c2ccco2)n3C)cc1	8.06%
Cc1ccc(C)c(-n2c(SCC(=O)Nc3nnc(C)s3)nnc2-c2ccoc2C)c1	5.96%
COC(=O)c1ccc(CN2CCN(CC(C)C)C(CCO)C2)cc1 (stereo not drawn)	-3.11%
CCS(=O)(=O)c1ccc(O)c(NC(=O)COc2ccc(OC)cc2)c1	1.82%
Cc1ccccc1CC1(CO)CCCN(C(=O)c2cc(-c3ccccc3)no2)C1 (stereo not drawn)	2.91%
COc1ccc2c(C(=O)c3ccc(Cl)cc3)n(CCCC(N)=O)[n+]([O-])c2c1	-55.5%
CCCC(C)NC(=O)/C=C/c1cccc([N+](=O)[O-])c1 (stereo not drawn)	-7.16%
CCOc1ccccc1NC(=O)CN1C(=O)C(=O)N(Cc2ccco2)C1=O	8.17%
Cl.O=[N+]([O-])c1ccc(OCC(O)CNC2CCCC2)cc1 (stereo not drawn)	-76.2%
O=C(CCC1CCCCC1)N1CCN(Cc2ccc3c(c2)OCO3)CC1	-67.2%
Cc1ccc(CN2CCN(Cc3ccc4cc(F)ccc4n3)CC2CCO)o1 (stereo not drawn)	-30.6%
Nc1nc(-c2ccc(Cl)cc2)nnc1-c1ccc(Br)cc1	41%
COc1ccc(C(C)=O)cc1COC(=O)CNC(=O)c1ccc(Cl)cc1	-4.06%
O=C1CCC(c2ccc3c(c2)CCC3)=NN1	17.3%
CN1C[C@@H]2C[C@@H](c3cccn3-c3ccccn3)N3CCC[C@@]23C1=O	-43.6%
COc1ccccc1C(c1nnnn1Cc1ccccc1)N1CCN(c2nc3ccccc3s2)CC1.Cl (stereo not drawn)	23.1%
CCC1CCc2sc(C(=O)NCC(c3ccc(OC)cc3)N3CCCC3)cc2C1 (stereo not drawn)	-71%
CC(C)C(=O)Nc1nc2ccc(S(C)(=O)=O)cc2s1	5.14%
O=C(c1ccccc1)N1CN2CN(C(=O)c3ccccc3)CC([N+](=O)[O-])(C2)C1	21.8%
Cc1cc(F)ccc1NCc1cc2c(cc1[N+](=O)[O-])OCO2.O=C(O)C(=O)O	7.77%
Cc1ccccc1-n1ncc2c1CC(C)(C)CC2NC(=O)CN1CCCC1=O (stereo not drawn)	9.7%
O=C(CCNC(=O)c1ccco1)Nc1ccc(Cl)c(C(F)(F)F)c1	-16.3%

SMILES	hERG current change (%, negative = inhibition) at 10uM
Cc1ccc(S(=O)(=O)N(C)c2ccc(OCC(=O)Nc3nc4ccccc4s3)cc2)cc1	17.8%
Cc1cc(=O)[nH]c2nnc(-c3ccc(Br)cc3)n12	5.99%
Cc1cccc2cc(CN(CCN(C)C)C(=S)NCc3ccco3)c(=O)[nH]c12	-38.9%
CCOC(=O)c1c(NC(=O)c2cccnc2)sc(C(C)=O)c1C	-5.09%
Cc1nc2nc(-c3ccccc3)[nH]n2c(=O)c1C	-3.77%
Cc1ccc(C(=O)OCC(=O)N(C)C2CCS(=O)(=O)C2)cc1S(=O)(=O)N1CCCCC1 (stereo not drawn)	-16.5%
CC(C)C(C)NC(=O)CSc1ccc(S(=O)(=O)N2CCOCC2)cn1 (stereo not drawn)	-1.56%
CCOC(=O)c1cc(CC)sc1NC(=O)CN1CCN(C(=O)C2CCCO2)CC1 (stereo not drawn)	-65.9%
CCOC(=O)c1c[nH]c2c(C)ccc(Cl)c2c1=O	20.9%
Cc1cc(=O)n(CC(=O)Nc2cc(Cl)ccc2C)c(C(C)C)n1	-1.59%
Cc1ccc(NC2=Nc3ccccc3CS2)cc1	8.04%
O=C(NNC(=S)Nc1ccccc1Cl)c1ccccc1	5.93%
Cc1ccc(OCc2cc(C(=O)NCc3cn4ccccc4n3)no2)cc1C	-38.7%
CC(CC(=O)N1CCN(c2ccccc2)CC1)S(=O)(=O)c1ccc2c(c1)NC(=O)CS2 (stereo not drawn)	-34.6%
CCOc1ccccc1N1CC(C(=O)Nc2c(C)n(C)n(-c3ccccc3)c2=O)CC1=O (stereo not drawn)	20.7%
CCN1CCN(Cc2cccc(Oc3ccc(Cl)cc3)c2)CC1	-56.9%
COc1ccc(N(CC(=O)N2CCc3ccccc32)S(=O)(=O)c2c(C)n[nH]c2C)cc1	-18.6%
COCCNC(=O)C(c1ccc(F)cc1)N(C(=O)CCC(=O)Nc1nccs1)c1ccc(C)cc1 (stereo not drawn)	-14.1%
Cc1ccc(C(OCC(O)CNCc2ccc(F)cc2)c2ccccc2)cc1.O=C(O)C(=O)O (stereo not drawn)	-75.7%
O=C(NCC1CCCO1)c1ccc2c(=O)n(CCc3ccccc3)c(=O)[nH]c2c1 (stereo not drawn)	7.98%
CCCc1cc(=O)[nH]c(SCC(=O)Nc2nc3ccc(OCC)cc3s2)n1	22.8%
COc1ccc(C(CCNCc2ccc(OC)c(OC)c2)c2ccc(F)cc2)cc1 (stereo not drawn)	-71.3%
CCOC(=O)C1CCN(CC(C)(C)NS(=O)(=O)c2ccccc2)CC1	11.5%

SMILES	hERG current change (%, negative = inhibition) at 10uM
CC(NC(=O)C1CCN(S(=O)(=O)N2CCC3(CC2)OCCO3)CC1)c1ccccc1 (stereo not drawn)	20.9%
CCCCn1c(O)c(/C(C)=N/NC(=O)Nc2ccccc2)c(=O)[nH]c1=O	7.7%
CCOc1ccc(CN(C)CC(=O)NCc2ccc(F)cc2)cc1	-74%
O=c1c2ccccc2nc(Cc2ccccc2)n1-c1ccc(O)cc1	-23.9%
Nc1c(S(=O)(=O)c2ccccc2)c2nc3ccccc3nc2n1CCN1CCOCC1	-38.2%
CCN1CCC(NC(=O)Nc2cccc(C(F)(F)F)c2)CC1	-51.1%
COc1ccc(NC(=O)CCCCCN2C(=O)CCC2=O)cc1Cl	-2.22%
COc1cc(OC)c2c(-c3ccccc3)cc(=O)oc2c1C(CCN1CCCC(C)C1)c1ccc(N(C)C)cc1 (stereo not drawn)	-30%
COc1ccc(CN2CCC(CNC(=O)NC3CCCCC3)CC2)cc1	-67.7%
CCCOc1ccc(C(C)=O)cc1CC(C(=O)OCC)C(=O)OCC	1.47%
Cc1ccc(NC(=O)CSc2nc3ccccc3c(=O)n2CCCC(=O)N2CCCC2)cc1	-44.5%
Cc1ccc(Cl)cc1N1CCN(C(=O)C2CCN(c3nnc(-n4cccc4)s3)CC2)CC1	-16.4%
N#Cc1nc(-c2ccco2)oc1NCCCn1ccnc1	-19.7%
CCCCC(=O)Nc1cccc(NC(=O)c2ccc3c(c2)OCO3)c1	6.43%
O=C(c1ccccc1S(=O)(=O)NCC(O)COc1ccc([N+](=O)[O-])cc1)N1CCCCC1 (stereo not drawn)	-56.8%
Cc1cccc(N2CCN(C(=O)c3ccncc3)CC2)c1C	-37%
COCCCN1CC(=O)N2C(c3cccc(OC)c3)c3[nH]c4ccccc4c3C[C@H]2C1=O (stereo partly drawn)	-14.3%
OCCC1CN(Cc2nc(-c3ccccc3)cs2)CCN1C1CCCC1 (stereo not drawn)	-66.4%
Cc1cccc(CN2CCN(CC(C)C)C(CCO)C2)n1 (stereo not drawn)	17.7%
c1ccc(Cn2cc(CSc3ccccc3)nn2)cc1	-11%
Cc1ccc(NC(=O)CSc2nc3ccccc3c(=O)n2CCCC(=O)NCC2CCCO2)cc1 (stereo not drawn)	-0.641%
COC(=O)c1ccc(/C=C2/SC(=S)N(CCCC(=O)Nc3ccccn3)C2=O)cc1	15.4%
COc1ccc(C(=O)Nc2nnc(S(=O)(=O)N3CCCCCC3)s2)cc1OC	-0.855%

SMILES	hERG current change (%, negative = inhibition) at 10uM
O=C(CSc1nnnn1-c1cccc(F)c1)Nc1nc2ccccc2s1	8.36%
CC(C)NC(=O)c1cc2c(-c3ccc(Cl)cc3)nn(C)c2s1	4.67%
O=C(NCCC1=CCCCC1)C1CCN(S(=O)(=O)c2cccs2)CC1	-29.2%
CCN(CC)C(=O)C1CCC(CNS(=O)(=O)c2cccc3cccnc23)CC1 (stereo not drawn)	4.52%
Cc1ccc(S(=O)(=O)Nc2ccc3c(c2)nc(CCN2CCCCC2)n3C)cc1	-63.6%
N#Cc1ccc(OCC(=O)N2CCN(S(=O)(=O)c3cccs3)CC2)cc1	-72.1%
Cc1c(C(=O)NCCc2ccccc2)oc2ccc(S(=O)(=O)N3CCOCC3)cc12	-19.1%
Cc1ccc(S(=O)(=O)N2CCOCC2)cc1NC(=O)CSc1ccc(Cl)cc1	-51.3%
N/C(=N\OC(=O)COc1ccc2ccccc2c1Br)c1ccncc1	5.98%
CC(C)(C)c1nn(-c2ccccc2)c2[nH]c(=O)c(CNCc3ccc4c(c3)OCO4)cc12	-17.9%
COC(=O)c1ccc(COc2ccc(F)cc2)o1	-27.4%
CC(C)CCn1c(CN2CCN(c3cccc(Cl)c3)CC2)nc2c1c(=O)n(C)c(=O)n2C	-5.6%
COc1ccccc1C(=O)NC(=O)CSc1nc(C)cs1	12%
COc1ccc(N2CCN(CCCNC(=O)C(=O)c3c[nH]c4ccccc34)CC2)cc1	-69.7%
COc1ccc(CNc2ncnc3cc(OC)c(OC)cc23)cc1	-3.69%
CCOC(=O)C1(Cc2ccc(OC)cc2)CCN(C(=O)CCn2cccn2)CC1	-7.25%
O=C(c1ccc(F)cc1)N1CCCC(c2nc(-c3ccncc3)no2)C1 (stereo not drawn)	-65.6%
N#CCC(=O)NNc1c([N+](=O)[O-])cc(C(F)(F)F)cc1[N+](=O)[O-]	28.8%
CN1CCN(c2ccc([N+](=O)[O-])cc2C(=O)Nc2ccccc2)CC1	-71.1%
Cc1ccc(NC2CC(=O)N(c3ccc(C)cc3)C2=O)cc1 (stereo not drawn)	-0.727%
COc1ccc(OC)c(Nc2nc(-c3ccc(O)c(O)c3)cs2)c1	10.8%
